ROC1-CUL1 inh: blocks human RBX1-Cullin-1 di-ubiquitin formation; P62877+Q13616; in vitro K48 di-Ub FRET, acceptor:donor ratio, 45 min; inhibition, % at 10 µM; 140,000 compounds, 0.6% hits; AID 1347404; in the data active = inhibition above about 25%
* hit, by the source's call. Only a selection was taken, and hits are over-represented in it overall.

SMILES	ROC1-CUL1 inh
O=C1C(=O)c2c(C(=O)c3cccs3)coc2-c2ccccc21	-5
CCC1CCc2sc(C(=O)NCCN3CCOCC3)cc2C1 (centres undefined)	-5
O=C(O)c1ccc(-c2ccc(/C=C3\SC(=O)N(Cc4ccccc4)C3=O)o2)cc1Cl	93*
CCOC(=O)CNC(=O)NCc1cccnc1Oc1ccccc1C	4
CC1=NN(c2ccc(C(=O)O)cc2)C(=O)/C1=C/c1cc(C(C)(C)C)c(O)c(C(C)(C)C)c1	12
CCOC(=O)C(NS(=O)(=O)c1ccc2c(c1)C(=O)c1ccccc1-2)C(O)c1ccccc1 (centres undefined)	-1
CCOc1cc(/C=C2/C(=O)NN(c3ccc(F)cc3)C2=O)ccc1OC(C)C	5
O=C(O)c1cc(C(F)(F)F)ccc1Sc1ccccc1	58*
N=C1/C(=C/c2ccc(-c3ccc(F)cc3)o2)C(=O)N=C2SC(C(F)(F)F)=NN12	93*
C=CCNC(=O)c1ccc(NS(C)(=O)=O)c(C)c1	12
Cc1cc(/C=C2\C(=O)NC(=S)N(c3ccc(Cl)cc3)C2=O)c(C)n1-c1ccc(Cl)c(Cl)c1	-6
CO[C@H]1[C@H](NC(=O)CSC)c2ccccc2C12CCN(Cc1cnc(-c3ccccc3)s1)CC2	9
CCCCC(=O)Nc1c(Cl)cccc1C(=O)O	-1
COc1ccccc1C1C2=C(N=c3s/c(=C/c4cccc(OCC(=O)O)c4)c(=O)n31)c1ccccc1CC2 (centres undefined)	30*
CCOc1cc(/C=C2\C(=O)NN(c3ccc(Cl)cc3)C2=O)cc(I)c1O	6
Nc1cc(S(=O)(=O)O)cc(C(=O)O)c1O	12
CC1(C)CC(=O)/C(=C\c2ccccc2)C(C)(C)N1	25*
O=C(N/N=C/c1cccc(Cl)c1Cl)c1ccc(O)c(O)c1	55*
C1=CC2c3c(ccc4ccccc34)NC(c3cccc4ccccc34)C2C1 (centres undefined)	-6
COC(=O)c1ccc([C@H]2Nc3ccc(S(=O)(=O)Nc4ccc(C)cc4)cc3[C@H]3C=CC[C@H]32)cc1	11
CCc1ccc(-c2[nH]c3c(c2-c2sc(C)c(C(=O)OC)c2O)c(=O)[nH]c(=O)n3C)cc1	7
O=S(Cc1ccccc1F)c1nc(Cl)ns1 (centres undefined)	1
Cc1c(C=C2C(=O)NC(=S)NC2=O)c2ccccc2n1CC(=O)NCc1ccco1	62*
COc1ccc(C2c3c(n[nH]c3C(C)(C)C)OC(=N)C2C#N)cc1OC (centres undefined)	-3
Cc1cccc(N2CCC(NC(=O)C3CCC(=O)N(CCCN4CCOCC4)C3)CC2)c1 (centres undefined)	11
SMILES	ROC1-CUL1 inh
COCCCNC(=O)CC(c1cc(OC)c(OC)c(OC)c1)N1Cc2ccccc2C1=O (centres undefined)	-9
COc1ccc(Br)cc1CNc1ccc2[nH]c(=O)[nH]c2c1	1
COc1ccc(NC(=O)CN(c2ccc(C)cc2)S(C)(=O)=O)cc1Cl	2
Cn1cc(C(c2cccs2)c2cn(C)c3ccccc23)c2ccccc21	3
c1ccc(CCC2CCCN(Cc3ncc[nH]3)C2)cc1 (centres undefined)	8
C[n+]1c2ccccc2n2nc3c(cc21)c1cccc2cccc3c21	13
CN(C(=O)c1ccccn1)C(Cc1ccccc1)C1CCN(C(=O)c2csc3c2CCCC3)CC1 (centres undefined)	12
CCc1ccc(S(=O)(=O)c2cnc(SCC(=O)Nc3ccc(OC)cc3OC)[nH]c2=O)cc1	4
Cc1ccc(C)n1-c1ccc(C(N)=O)cc1	2
COC(=O)C(NC(=O)c1ccco1)(Nc1ccc(Cl)cn1)C(F)(F)F (centres undefined)	-4
Nc1cc2nsnc2cc1Br	96*
CC(=O)Nc1cnn(-c2ccc(C(=O)N3CCC(c4nc5ccccc5o4)CC3)cc2)c1	-5
O=C(CC1CCC(=O)N1)NCc1cccnc1Oc1ccccc1 (centres undefined)	4
CC(C)C(C(=O)O)N1C(=O)c2cccc3cccc(c23)C1=O (centres undefined)	1
CCN(CC)CCN=CC1C(=O)N(c2c(Cl)cccc2Cl)c2ccccc21 (centres undefined)	4
CCCOc1ccccc1/C=N/NC(=O)COc1ccc(C(C)(C)C)cc1C	-1
c1cc(-n2cnnn2)cc(-n2cnnn2)c1	5
Cn1cc(CN2CCNC(=O)CC2)c(-c2cccc(Cl)c2)n1	5
CN(CCC(=O)/C=C/c1cccc(F)c1)CCc1ccc2c(c1)OCO2	50*
Cn1c2ccccc2c2nsnc21	5
CC(=O)N1CCC[C@H]1C(=O)NCc1cccnc1Oc1ccccc1F	-4
O=C1CC(=C(c2ccccc2)c2ccccc2)C(=O)N1CCN1CCN(c2ccccc2)CC1	0
Cc1ccc(NC(=O)CSc2nnc(COc3ccc4ccccc4c3)n2C)cc1[N+](=O)[O-]	-8
O=C(O)c1cccc(N=C2C(=O)c3ccccc3C(=O)C2N2CCOCC2)c1 (centres undefined)	54*
CCC(C)NC(=O)NCc1ccccc1Cl (centres undefined)	2
CNC(=O)c1c(NC(=O)c2ccc(S(=O)(=O)N3CCCC(C)C3)cc2)sc2c1CCC2 (centres undefined)	4
COc1cc(Br)cc(/C=C2\C(=O)NN(c3ccc(C)c(Cl)c3)C2=O)c1O	43*
O=C1NN(c2ccccc2)C(=O)/C1=C/c1ccc(OCc2ccccc2)cc1	-13

Source: PubChem BioAssay
